Source: PubChem BioAssay AID485270 (The Scripps Research Institute Molecular Screening Center, 2010)
The whole screen tested about 330,000 compounds, of which about 5,800 (1.8%) were called active. This is one part of a sample in which actives are shown more often than they occur. Rule as the data show it: active = inhibition mostly above about 38% (no sharp cut-off); inactive = mostly below about 40%.

Biological target: Orexin/Hypocretin receptor type 1 (Homo sapiens) (UniProt O43613)
Test: blocks the human orexin 1 receptor (AID 485270);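 also: 0% = agonist challenge alone and 100% = reference antagonist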
Conditions: OX1R-expressing cells, FRET antagonist read-out; at 6.6 µM; hits give high values

Sequence of Orexin/Hypocretin receptor type 1 (Homo sapiens) (O43613 whole entry, looked up): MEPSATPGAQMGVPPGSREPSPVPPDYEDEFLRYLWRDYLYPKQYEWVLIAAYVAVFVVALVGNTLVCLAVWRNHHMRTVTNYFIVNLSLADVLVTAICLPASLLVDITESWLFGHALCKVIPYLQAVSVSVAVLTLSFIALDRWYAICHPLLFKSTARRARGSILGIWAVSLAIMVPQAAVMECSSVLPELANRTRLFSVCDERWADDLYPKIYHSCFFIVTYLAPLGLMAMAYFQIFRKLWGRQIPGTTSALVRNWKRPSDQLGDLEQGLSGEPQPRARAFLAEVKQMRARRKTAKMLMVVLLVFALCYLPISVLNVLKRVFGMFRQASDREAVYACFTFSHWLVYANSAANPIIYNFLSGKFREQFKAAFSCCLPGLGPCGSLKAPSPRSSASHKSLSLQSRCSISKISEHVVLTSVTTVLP

SMILES | inhibition
O=C1OC[C@@H]2CCCN2C(=O)[C@H](CC(=O)N(CCO)Cc2ccccc2)C/C=C\CC[C@@H]1Cc1ccc(F)cc1 | 4.88% (inactive)
CCCSc1ccc([C@H]2N[C@@](Cc3ccccc3)(C(=O)OC)[C@H]3C(=O)N(C)C(=O)[C@@H]23)cc1 | 8.14% (inactive)
CCOC(=O)C1CCN(c2ccc(C(=O)O)cc2[N+](=O)[O-])CC1 | 57.8% (inactive)
COC(=O)c1ccc(/C=N/NC(=O)C(=O)N2CCCCCC2)cc1 | 44.8% (inactive)
COC(=O)[C@@]1(C)[C@H]2C(=O)N(Cc3ccccc3)C(=O)[C@H]2[C@H]2CN=C(SCC3CC3)N21 | 4.86% (inactive)
O=C(Nc1cccc2cccnc12)c1cccc(N2C(=O)CCC2=O)c1 | 92.7% (active)
CCC(=C/c1sc2ccc3ccccc3c2[n+]1C)/C=C1\Sc2ccc3ccccc3c2N1C | 42.8% (active)
Cc1nn(-c2ccccc2)nc1C(=O)OCC(=O)N1CCCCC1C (stereo not drawn) | 8.79% (inactive)
CNc1ccc([N+](=O)[O-])cc1C(=O)O | 17.5% (inactive)
COc1ccc(C(=O)OCc2cc(=O)n3ccsc3n2)cc1F | 3.7% (inactive)
NS(=O)(=O)c1cccc(NC(=O)COC(=O)c2cc([N+](=O)[O-])ccc2N2CCCC2)c1 | 14.8% (inactive)
O=C(CSCc1ccccc1)Nc1ccccc1 | 4.92% (inactive)
COc1ccc(S(=O)(=O)Nc2cccc3c2O[C@H](CN(C)S(=O)(=O)c2ccc(OC)cc2)[C@@H](C)CN([C@H](C)CO)C3=O)cc1 | -2.59% (inactive)
Cc1cccc(C)c1Nc1nnc(SCC(=O)NCCCN2CCCC2=O)s1 | 5.99% (inactive)
O=C1c2cccc3cccc(c23)C(=O)N1CCCCCc1n[nH]c(=S)o1 | 47.3% (inactive)
COc1ccc(NS(=O)(=O)c2cc(NC(=O)c3ccc(S(=O)(=O)N(C)C)cc3)ccc2N2CCOCC2)cc1 | 6.2% (inactive)
Cc1nc(-c2ccc([N+](=O)[O-])cc2)c(-c2ccccc2)o1 | 5.07% (inactive)
COCC(C)n1c(SCC(=O)NC2CCCCC2C)nc2ccccc2c1=O (stereo not drawn) | 39.7% (active)
C[C@H](CO)N1C[C@H](C)[C@@H](CN(C)Cc2ccc(-c3ccccc3)cc2)Oc2ccc(NC(=O)Cn3cnnn3)cc2C1=O | -2.89% (inactive)
CN(C(=O)c1cccc(NC(=O)Cc2cccc([N+](=O)[O-])c2)c1)C1CCCCC1 | 10.1% (inactive)
Cc1ccc(C)c(N2CCN(S(=O)(=O)c3c(C)[nH]c(C)c3C(=O)N3CCCC3)CC2)c1 | 5.67% (inactive)

SMILES | inhibition
Cc1c(C(=O)OCC(=O)N(CCC#N)c2ccccc2)oc2c1ccc1ccccc12 | 60.1% (active)
CC(=O)O[C@H]1c2ccccc2-c2ccccc2[C@@H]1OC(C)=O | 1.8% (inactive)
COC(=O)c1cccc(NC(=O)c2cccc(N3C(=O)CCC3=O)c2)c1 | 4.2% (inactive)
O=C1COc2ccc(C(=O)COC(=O)c3ccccc3Cl)cc2N1 | 8.89% (inactive)
CSCCC(NC(=O)c1ccc(=O)n(C)n1)c1nc2ccccc2[nH]1 (stereo not drawn) | 12.2% (inactive)
CCOCc1c(C(=O)N2CCN(Cc3ccc(Br)s3)CC2)oc2ccccc12 | 5.32% (inactive)
O=S(=O)([N-]c1nc2ccccc2nc1-[n+]1ccc(Cc2ccccc2)cc1)c1ccc(Br)s1 | 20.8% (inactive)
CN(Cc1ccc(CNC[C@H]2O[C@@H](n3cnc4c(N)ncnc43)[C@H](O)[C@@H]2O)o1)S(C)(=O)=O | -3.7% (inactive)
C=CCn1c(SCc2cc(C(=O)OC)c(C)o2)nnc1-c1ccncc1 | 18.3% (inactive)
COc1ccc2oc(=O)c(C(=O)NCc3ccccn3)cc2c1 | 95.3% (active)
O=C(Nc1ccccc1F)c1ccc(Cn2cc(Br)cn2)cc1 | 8.12% (inactive)
CN1C(=O)/C(=N/OC(=O)c2ccccc2Br)c2ccccc21 | 14% (inactive)
Cc1cccc(NS(=O)(=O)c2ccc(C)c(C(N)=O)c2)c1 | 19.2% (inactive)
O=C(CCN1CCCCC1)N=Nc1c(O)[nH]c2ccccc12 | 22.5% (inactive)
CCCCOc1ccc(C(=O)NCC(=O)OCC(=O)c2c(N)n(C)c(=O)n(C)c2=O)cc1 | 4.34% (inactive)
COc1cc(NC(=O)c2ccccc2NS(=O)(=O)c2ccc(Cl)s2)cc(OC)c1 | 72.7% (active)
COc1cccc(/C=N/NC(=O)c2[nH]nc3c2CCc2ccccc2-3)c1O | 75.7% (active)
O=C(OCC(=O)N1CCN(C(=O)c2ccco2)CC1)c1c(Cl)cccc1Cl | 9.98% (inactive)
O=C(Oc1ccc(Br)cc1C(=S)N1CCOCC1)c1cccc([N+](=O)[O-])c1 | 18.1% (inactive)
COc1ccc(N2C(=O)c3cccc4cccc(c34)C2=O)nn1 | 62.1% (active)
CC[C@@H](C)[C@@H]1CN([C@@H](C)CN2CCC[C@H]2CN2C(N)=NC[C@H]2C(C)C)C(=N)N1CCc1ccc(Cl)c(Cl)c1 | -3.86% (inactive)

SMILES | inhibition
CC1CCN(c2ccc([N+](=O)[O-])cc2C(N)=O)CC1 | 65.8% (inactive)
CN=C(Nc1cccc(S(=O)(=O)N2CCOCC2)c1)c1ccccc1 | 2.1% (inactive)
COC(=O)COc1cccc2c(=O)n(CC(=O)NCCc3ccc(OC)c(OC)c3)ccc12 | 1.07% (inactive)
CCC1CCCCN1C(=S)NC(=O)c1ccco1 (stereo not drawn) | 0.14% (inactive)
COc1ccc(Br)cc1CN(C)CC(=O)Nc1cc(Cl)cc(Cl)c1 | 22.9% (inactive)
O=C(Cn1cnc2c(OCc3ccccc3)ncnc21)NCCCn1ccnc1 | -0.28% (inactive)
Cc1ccc(C)c(S(=O)(=O)N2CCN(c3ncnc4sccc34)CC2)c1 | 28.6% (active)
CCOC(=O)CSC1=N/C(=C/c2ccc(-n3cncn3)cc2)C(=O)N1C(C)=O | 64.5% (active)
CCC(=O)N1CCc2cc(S(=O)(=O)CCC(=O)N3CCN(c4ccccc4F)CC3)ccc21 | 5.14% (inactive)
O=C1C=CN2CCCC2CC1 (stereo not drawn) | 13.3% (inactive)
Cc1cc([N+](=O)[O-])ccc1NC1CCCC1 | 10.2% (inactive)
COc1ccc(C(=O)COC(=O)CN2C(=O)C3CC=CCC3C2=O)c(OC)c1 (stereo not drawn) | 0.55% (inactive)
Cc1ccc(OCC(=O)Nc2ccccc2C(=O)NC2CC2)cc1 | 7.7% (inactive)
O=C(COC(=O)c1ccc(F)cc1)NCC1COc2ccccc2O1 (stereo not drawn) | 6.76% (inactive)
O=C(CN1C(=O)NC2(CCCCCCC2)C1=O)NCc1ccc(F)cc1 | 8.6% (inactive)
C=CC[C@H](CC(=O)NCCO)C(=O)N[C@@H](COC(=O)[C@@H](CC=C)Cc1ccc(F)cc1)Cc1c[nH]c2ccccc12 | 5.23% (inactive)
Cc1sc(NC(=O)C2C3CCC(O3)C2C(=O)O)c(C(=O)OC(C)C)c1-c1ccc(Cl)cc1 (stereo not drawn) | 76% (active)
Cc1scc(C(=O)NNC(=S)NCc2ccccc2)c1C | 11.1% (inactive)
COCCNc1nc(-c2ccccc2)nc2c1oc1ccccc12 | 19.4% (inactive)
COc1ccc(CNc2nc(NCc3ccc(OC)cc3)c3ncn(C4CCCC4)c3n2)cc1 | 15.3% (inactive)
COc1ccc(CNC(=O)C[C@H]2C[C@H](C(=O)N3CCOCC3)[C@@]3(C)c4[nH]c5cc(CCC(=O)N(C)C)ccc5c4CCN3C2=O)cc1OC | 1.77% (inactive)

SMILES | inhibition
Cc1cc(C)c(C#N)c(SCc2ccccc2C(=O)O)n1 | 27.5% (inactive)
C#CCOCCOCCOCCNc1nc(N2CCN(C(=O)[C@H](CCCN=C(N)N)n3cc(C(N)[C@@H](C)CC)nn3)CC2)nc(N2CCN(C(=O)[C@H](CO)n3cc([C@@H](N)C(C)C)nn3)CC2)n1 (stereo partly drawn) | 1.49% (inactive)
COc1ccc(CNC(=O)CNC(=O)c2sc3ccccc3c2Cl)cc1OC | 18.2% (inactive)
c1csc(-c2cn3c(n2)SCC3)c1 | 2.55% (inactive)
CCn1ccnc1CN(C)C(=O)c1cc(COc2ccc(Cl)cc2OC)on1 | 16.5% (inactive)
Cc1cccc([C@H]2[C@@H]3C=CC[C@@H](C)[C@@H]3C(=O)N2Cc2ccccc2)c1 | 23.4% (inactive)
O=c1c2cc([N+](=O)[O-])ccc2nc2n1CCC2 | 59.2% (active)
Cc1ccc(-c2noc(CSc3nnc(-c4ccncc4)n3-c3ccc(F)cc3)n2)cc1 | 13.8% (inactive)
CC(C)(C)OC(=O)C[C@@H]1C/C=C\C[C@@H](CC(=O)N[C@@H](CO)Cc2ccccc2)C(=O)N2CCC[C@H]2COC1=O | 16.2% (inactive)
COc1ccc(N(C)C(=O)CCS(=O)(=O)c2cccc3nsnc23)cc1 | 128% (active)
COc1ccc(S(=O)(=O)N(C)C[C@H]2Oc3c(NC(=O)Nc4ccc5c(c4)OCO5)cccc3C(=O)N([C@H](C)CO)C[C@@H]2C)cc1 | 6.37% (inactive)
CC(C)OCCCNc1ncnc2c1[nH]c1ccc(F)cc12 | 64.8% (active)
Cc1c(CN2CC[C@@H](N3CCN(c4ccccn4)CC3)[C@H](O)C2)[nH]c2ccc(F)cc12 | -1.02% (inactive)
C=CCC[C@@H](Cc1ccc(F)cc1)C(=O)OC[C@H](Cc1c[nH]c2ccccc12)NC(=O)[C@@H](CC=C)CC(=O)N(CCO)Cc1ccccc1 | 7.48% (inactive)
COc1ccc(Br)cc1CN(C)CC(=O)Nc1cc([N+](=O)[O-])ccc1OC | 12.8% (inactive)
Cn1nnnc1SCC(=O)Nc1nc2ccccc2s1 | 14.3% (inactive)
Cc1cccc(-n2ncc3c(=O)[nH]c(SCC(=O)Nc4cc(C)on4)nc32)c1 | 10.5% (inactive)
Nc1nc(SCC(=O)Nc2ccc(Cl)c([N+](=O)[O-])c2)n[nH]1 | 0.57% (inactive)
O=C(CNC(=O)Cc1ccccc1)N=Nc1c(O)[nH]c2ccc(Br)cc12 | 8.32% (inactive)
COc1ccc(C(=O)NCc2ccccc2C)cc1S(=O)(=O)NC1CCCC1 | 8.7% (inactive)
